# Measurements: PubChem BioAssay AID504332 (National Center for Advancing Translational Sciences (NCATS), 2011)
# About 31,000 (8.9%) of roughly 350,000 compounds were called active. Roughly 15% stayed inconclusive and do not appear here. The list comes from a sample in which actives are over-represented; it also holds similar structures and randomly drawn compounds. Unmarked numbers belong to inactive results. Calls come from the whole dose curve; as a rule, active = well fitted inhibition curve with a large enough effect; inconclusive = small, poorly fitted or top-dose-only effect; inactive = no such curve, though single readings can be large or run the other way.
# Biological target: Histone-lysine N-methyltransferase EHMT2 (Homo sapiens) (UniProt Q96KQ7)
# Test: qHTS Assay for Inhibitors of Histone Lysine Methyltransferase G9a; note: nearly all actives have a fitted effect of over 75% in size
# Settings: G9a H3K9 monomethylation, AlphaScreen, 2 h; series mostly up to 59 µM; activity, negative = inhibition: at the top concentration
# Method in brief: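 Enzyme 20 nM + cpd, 15 min RT; add b-H3K9 pep 500 nM / SAM 20 uM; 2 h RT; anti-H3K9me1 Ab 0.5 ug/mL + SA donor / anti-rabbit acceptor beads 20 ug/mL each, 10 min; AlphaScreen read.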
# % is set by controls: 0 for no effect and ±100 for the full control effect; potency is the fitted concentration of half-maximal effect.
# Histone-lysine N-methyltransferase EHMT2 (Homo sapiens), sequence (Q96KQ7 913-1193 limits assumed): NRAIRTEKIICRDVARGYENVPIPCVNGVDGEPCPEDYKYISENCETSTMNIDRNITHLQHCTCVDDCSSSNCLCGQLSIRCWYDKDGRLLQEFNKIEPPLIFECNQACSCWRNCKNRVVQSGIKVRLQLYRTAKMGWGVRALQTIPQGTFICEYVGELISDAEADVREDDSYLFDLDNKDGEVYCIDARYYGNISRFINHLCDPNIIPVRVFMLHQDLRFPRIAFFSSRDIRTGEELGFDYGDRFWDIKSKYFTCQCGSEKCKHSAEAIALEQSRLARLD
Structure (SMILES),"activity, negative = inhibition",Potency
CCC(=O)N1c2ccccc2CC1C(=O)N1CCN(c2cccc(OC)c2)CC1 (stereo not drawn),12.6%,
COc1ccccc1OCC(O)CN1CCOCC1 (stereo not drawn),16.1%,
COc1ccccc1OCC(=O)Nc1ccccc1C(=O)NC1CC1,-4.61% [at 0.501 µM],
CCCCOc1ccc(Cn2c(=O)oc3ccc(C)cc32)cc1OC,72.1%,
COc1cc2c(cc1OC)C(/C=C/c1ccco1)=NCC2,,50.1 µM (active)
O=C(Nc1cccc2cccnc12)c1cccc(N2C(=O)CCC2=O)c1,1.61%,
Cc1ccc(C(=O)N/C(=C\c2ccc(F)cc2)C(=O)NCCN2CCOCC2)cc1,-3.65% [at 102 µM],
O=c1[nH]nc(CSCc2ccccc2Cl)[nH]1,-25.8%,
COc1ccccc1NC(=O)CSc1nnc(C)n1CC1CCCO1 (stereo not drawn),-7.36%,
C/C(=N\NC(=S)NC1CCCCC1)c1ccc(C)o1,,50.1 µM (active)
CCNC(=O)c1cccc(NC(=O)C2CC(=O)N(CCc3ccccc3)C2)c1 (stereo not drawn),8.14% [at 0.501 µM],
Cc1ccc(NC(=O)C(c2ccccc2)N2CCN(C(=O)c3ccco3)CC2)cc1 (stereo not drawn),-37.3% [at 12.7 µM],
CC(=O)Nc1ccc2nc(SCCOc3cc(C)cc(C)c3)sc2c1,-9.85%,
COc1ccc(CCNC(=O)Cn2c(=O)cc(C(F)(F)F)c3c(C)nn(C)c32)c(OC)c1,2.52%,
CCCc1cc(=O)oc2cc(OCC(=O)Nc3ccc(CN4CCOCC4)cc3)c(Cl)cc12,3.1% [at 0.501 µM],
CCOc1cc(N2CCOCC2)c(OCC)cc1NC(=O)COC(=O)[C@H](Cc1c[nH]c2ccccc12)NC(C)=O,-12.3%,
Cc1c(C(=O)N(C)C)sc2c1c(=O)n(-c1ccc(F)cc1)c(=O)n2CC(=O)N(C)c1ccccc1,1.6%,
CN1CCN(C2(CNC(=O)COc3ccc(C(C)(C)C)cc3)CCCCC2)CC1,8.13%,
CC1CN(CC(=O)NC(C)c2ccccc2)CC(C)O1 (stereo not drawn),-10.2% [at 102 µM],
CSc1ncccc1C(=O)Nc1ccc(C)cn1,36.7% [at 102 µM],
O=C1OC(/C=C/c2ccccc2)=NC/1=C/c1ccco1,-5.86%,
Cc1ccccc1-c1ccc(C(=O)O)s1,3.48% [at 135 µM],
Cc1ccc(C)c(N2CCN(C(=O)Cn3ncc4c(=O)oc5ccc(C)cc5c43)CC2)c1,-1.95%,
C=C1c2cc(CC)ccc2NC(=O)N1c1ccc(C)cc1,,11.2 µM (active)

Structure (SMILES),"activity, negative = inhibition",Potency
CCCC(=O)N1CCc2[nH]c3ccccc3c2C1,,39.8 µM (active)
Cc1cc(Cl)ccc1N1C(=O)CC(SCCC(=O)O)C1=O (stereo not drawn),,10 µM (active)
Cc1ccc(N2C(=O)c3ccccc3C2(O)c2ncc[nH]2)cc1 (stereo not drawn),,7.08 µM (active)
COc1cccc(C(=O)NNC(=O)c2ccccc2Br)c1,2.81% [at 102 µM],
CN(CC(=O)NCc1ccc2c(c1)OCO2)CC(=O)Nc1ccc(F)c(F)c1F,2.14% [at 12.7 µM],
Cc1cccc2c1-c1sc(C(=O)Nc3ccc(F)cc3F)cc1CO2,28.5%,
CS(=O)(=O)Nc1ccccc1C(=O)OCC(=O)NC1CC1,15.6% [at 12.7 µM],
Cc1cc(NC(=O)C(C)SCC(=O)Nc2ccccc2N2CCCCC2)no1 (stereo not drawn),-46.6% [at 102 µM],
CCc1cccc(NC(=O)Cn2nc(CC)n3c(cc4cc(C)ccc43)c2=O)c1,10.2%,
CCCN(C(=O)Cn1cc(S(=O)(=O)N2CCN(c3ccccc3F)CC2)c2ccccc2c1=O)c1cccc(C)c1,-28.5%,
Cn1cccc1Cc1nnc(SCC(=O)NCCc2ccccc2)n1-c1ccc(F)cc1,,56.2 µM (active)
CCC(C)C(=O)Nc1ccccc1N1CCN(c2ccc(F)cc2)CC1 (stereo not drawn),0.656% [at 102 µM],
Cc1cccc(OCC(=O)Nc2ccc(NC(=O)c3ccco3)c(C)c2)c1,0.639% [at 12.7 µM],
NS(=O)(=O)c1ccc(NC(=O)C(=O)Nc2ccc3nc4n(c(=O)c3c2)CCCCC4)cc1,-25.2%,
CCOc1ccc(C(=O)NCC(=O)N2CCCCCCC2)cc1OCC,8% [at 0.501 µM],
Cn1c(=O)[nH]c(=O)c2c1nc(NCCc1ccccc1)n2Cc1ccc(F)cc1,7.33%,
COc1cc(NC(=S)NCc2ccco2)c(OC)cc1Cl,,50.1 µM (active)
COc1ccccc1CNC(=O)CSc1nc(=O)n(Cc2ccncc2)c2c1CCC2,3.71% [at 102 µM],
COC(=O)c1sc2[nH]c(=S)n(N)c(=O)c2c1C,,7.94 µM (active)
CCOc1ccc(CNCc2c(C(=O)O)c(C)n(Cc3cccc(OC)c3)c2C)cc1OC,2.42%,
CCN1CCN(CCCNC(=O)c2cnn(-c3ccc(C)cc3C)c2C2CCN(C(=O)OC(C)(C)C)CC2)CC1,8.42%,
COc1cccc(N2C(=O)CN(Cc3ccccc3)C2=S)c1,23.1% [at 102 µM],
COc1ccc2c(CNCCc3ccccc3C)c(C(=O)O)n(Cc3ccccc3C)c2c1,-17.1%,
COc1cccc(C(=O)OCc2cc(=O)oc3c(C)c(C)ccc23)c1OC,-5.18% [at 102 µM],
